The list is not random: actives were taken first. Their share in the collection is about 19%.
HT1080-NT tox – kills 2HG-producing HT-1080-NT fibrosarcoma cells. HT-1080-NT fibrosarcoma viability, CellTiter-Glo ATP luminescence, 48 h. Potency, µM (doses to about 46.1 µM), usual class: cytotoxic. actives 1.6% (n = 360,000);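 also: NT is the 2HG producing partner of a matched IDH1 knockdown line; nearly all actives have a fitted effect of over 55% in size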
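Fibrosarcoma NT cells, 750 per well in 5% FBS RPMI, were exposed to compound for 48 hours. Viability: CellTiter-Glo luminescence.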
TDP1 cell noCPT – qHTS for Inhibitors of human tyrosyl-DNA phosphodiesterase 1 (TDP1): qHTS in cells in absence of CPT; DT40 Tdp1-/- hTDP1 cells, no CPT, ATP luminescence, 48 h; Potency, µM (highest dose often 46.2 µM), most hits filed as inhibitors; actives 15% (n = 420,000); also: nearly all actives have a fitted effect of over 55% in size
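Growth of hTDP1-complemented DT40 Tdp1-knockout cells is measured by ATP luminescence after at least 48 hr compound exposure at 37 °C, with DMSO substituting for the 20 nM CPT used in the parallel screen.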
IL-1B inflam inh – inflammasome signaling inhibition, IL-1 beta readout. THP-1 LPS/ATP IL-1B secretion, AlphaLISA, 16 h; active compounds read low. AID 743279. actives 4.7% (n = 360,000). activity change, % at 57.5 µM; in the data active = activity change below about -50%; inconclusive = mostly about -30% to -49%
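Secreted IL-1B measured by AlphaLISA bead assay after 16 h compound exposure of THP-1 cells; compounds (final up to 57.5 uM) added 1 h before LPS (250 ng/mL) and ATP (1.25 mM) stimulation; lower signal means less secretion.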
HT1080 IDH1KD tx – kills HT-1080 cells with IDH1 knockdown; Potency, µM (top dose mostly 46.1 µM), most hits filed as cytotoxic; HT-1080 IDH1 knockdown viability, ATP luminescence, 48 h; actives 2% (n = 360,000)
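IDH1KD HT-1080 cells, 750/well, RPMI + 5% FBS; compound pinned after 2 h settling; 48 h, 37 °C; CellTiter-Glo luminescence; % activity normalised to DMSO and no-cell wells; curves fitted, classed by r2 and efficacy.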
DT40 TDP1 CPT – DT40-hTDP1 cell growth loss with CPT | chicken DT40 Tdp1-/-;hTDP1 cells + 20 nM CPT, ATP luminescence, 48 h | Potency, µM (doses to about 46.2 µM), most hits filed as inhibitors | actives 12% (n = 420,000) | AID 686979; also: nearly all actives have a fitted effect of over 55% in size
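Chicken DT40 Tdp1-/- cells complemented with human TDP1, 400 cells/well, exposed to compounds plus 20 nM camptothecin for at least 48 h at 37 C; viability read as ATP content by CellTiter-Glo luminescence.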
ELG1 DNA repair – ELG1-dependent DNA repair inhibition; Potency, µM (doses to about 46.1 µM), most hits filed as inhibitors; HEK293T ELG1-luciferase reporter, luminescence, 16 h; DNA damage induced by 5-fluorouridine; AID 504467; actives 2.3% (n = 330,000); also: nearly all actives have a fitted effect of over 55% in size
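Overnight (16 hr) co-exposure of 2,000 cells/well to 5-fluorouridine and compound at 37 °C preceded detection. Luciferase was quantified via ONE-Glo luminescence; loss of signal denotes inhibition.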
Each line names hits and unclear results; the compound was inactive in the other large screens; ! = a repeat was not active. Unless noted, calls follow the shape of the dose curve; as a rule, active = well fitted curve in the direction sought with a large enough effect; inconclusive = small, poorly fitted or top-dose-only effect, or another doubt; inactive = no such curve, though single readings can be large; an effect the other way counts as inactive or inconclusive.

COc1ccc(N(C(=O)c2ccco2)C(C(=O)NC2CCCC2)c2ccc(N(C)C)cc2)cc1 (centres undefined)	TDP1 cell noCPT 16µM, DT40 TDP1 CPT inconclusive
O=C(OCc1cn([C@H]2CN(C(=O)c3cccs3)[C@@H](c3ccccc3)C[C@@H]2O)nn1)c1ccccc1	TDP1 cell noCPT 14.6µM, DT40 TDP1 CPT inconclusive (no result: ELG1 DNA repair)
Cn1c(=O)c2c(nc(Sc3ncccn3)n2Cc2ccc(Cl)cc2)n(C)c1=O	TDP1 cell noCPT inconclusive, DT40 TDP1 CPT 11.6µM, ELG1 DNA repair 16.4µM
COc1ccc(Cn2c(=O)n(-c3ccc(F)c(Cl)c3)c(=O)c3c2c2cc(OC)ccc2n3C)cc1	TDP1 cell noCPT inconclusive (no result: HT1080-NT tox, IL-1B inflam inh, HT1080 IDH1KD tx, ELG1 DNA repair)
CC1CCN(C(=O)c2ccc(S(=O)(=O)N3CCCC3)cc2)CC1	none
COc1ccccc1OCC(=O)NCCC1=CCCCC1	TDP1 cell noCPT inconclusive, DT40 TDP1 CPT inconclusive
CCOc1cc(/C=C\[N+](=O)[O-])ccc1OCC(=O)Nc1ccccc1C	HT1080-NT tox 2.9µM, TDP1 cell noCPT 0.58µM, HT1080 IDH1KD tx 6.5µM, DT40 TDP1 CPT 0.92µM, ELG1 DNA repair inconclusive
CC(=O)Nc1nc(-c2ccc3c(c2)CC(C)N3C(=O)C2CC2)c(C)s1 (centres undefined)	HT1080-NT tox inconclusive, TDP1 cell noCPT 2.1µM, DT40 TDP1 CPT 1.2µM, ELG1 DNA repair 8.2µM
C#CCOC(=O)Nc1cnccc1C(F)(F)F	none
Cc1ccc(Cn2nnc3c(=O)[nH]c(C4CCN(S(=O)(=O)Cc5ccccc5)CC4)nc32)cc1	HT1080-NT tox inconclusive, TDP1 cell noCPT inconclusive, HT1080 IDH1KD tx inconclusive, DT40 TDP1 CPT inconclusive, ELG1 DNA repair 15µM
CCOC(=O)c1c(C)[nH]c(CCC(=O)Nc2ccc(C)c(F)c2)c1C	TDP1 cell noCPT 15µM, DT40 TDP1 CPT 21µM (no result: HT1080-NT tox, IL-1B inflam inh, HT1080 IDH1KD tx, ELG1 DNA repair)
O=C(CN(Cc1ccccc1)C(=O)c1cc2c(s1)CCC2)NCc1cccs1	TDP1 cell noCPT inconclusive, IL-1B inflam inh inconclusive, ELG1 DNA repair inconclusive
CN1C(=O)N(C)C2=NNC=NC2(O)C1=O (centres undefined)	none (no result: HT1080-NT tox, IL-1B inflam inh, HT1080 IDH1KD tx, ELG1 DNA repair)
Cc1ccc(C)c(N2CCN(C(=O)C(C)n3nc(C)c4sc5ccccc5c4c3=O)CC2)c1 (centres undefined)	none (no result: HT1080-NT tox, IL-1B inflam inh, HT1080 IDH1KD tx, ELG1 DNA repair)
O=c1c2c3c(sc2[nH]c(=S)n1Cc1ccco1)CCC3	none
COc1ccc(NC(=O)Cn2c(=O)n(CCCC(=O)NCc3ccccc3OC)c(=O)c3ccccc32)cc1Cl	DT40 TDP1 CPT inconclusive (no result: HT1080-NT tox, IL-1B inflam inh, HT1080 IDH1KD tx, ELG1 DNA repair)
CCN(CC)c1ccc(NC(=O)c2[nH]c(C)c(C(C)=O)c2C)c(C)c1	TDP1 cell noCPT 18µM, DT40 TDP1 CPT 23µM
Cc1ccc2cc(CN(CC3CCCO3)C(=S)Nc3ccccc3)c(=O)[nH]c2c1 (centres undefined)	HT1080-NT tox inconclusive, TDP1 cell noCPT 15µM, IL-1B inflam inh inconclusive, HT1080 IDH1KD tx inconclusive, DT40 TDP1 CPT inconclusive, ELG1 DNA repair inconclusive
Cc1ccc2[nH]c(=O)c(CN(CC3CCCO3)C(=S)Nc3ccccc3)cc2c1 (centres undefined)	TDP1 cell noCPT 15µM, DT40 TDP1 CPT 13µM, ELG1 DNA repair inconclusive
FC(F)(F)Oc1ccccc1-c1nnc(-c2cccc(C(F)(F)F)c2)o1	none (no result: IL-1B inflam inh)
O=C(O)c1ccc(N=Nc2c(O)ccc3ncccc23)cc1	HT1080-NT tox inconclusive, TDP1 cell noCPT 2.9µM, HT1080 IDH1KD tx 23µM, DT40 TDP1 CPT 4.1µM, ELG1 DNA repair inconclusive
Cc1cc2ccccc2n1CCNC(=O)C(C)C	none
COc1ccc(N(CC(=O)Nc2ccc(C)c(F)c2)S(=O)(=O)c2c(C)noc2C)cc1	DT40 TDP1 CPT inconclusive
CCOc1ccc(N(C(=O)CNC(=O)c2cccs2)C(C(=O)NCC2CCCO2)c2ccc(OC)c(OC)c2)cc1 (centres undefined)	none
CC[C@H]1OC(=O)[C@H](C)C(=O)[C@H](C)[C@@H](O[C@@H]2O[C@H](C)C[C@H](N(C)C)[C@H]2O)[C@](C)(OC)C[C@@H](C)C(=O)[C@H](C)[C@H]2N(CCCCn3cnc(-c4cccnc4)c3)C(=O)O[C@]12C	TDP1 cell noCPT 2.1µM, DT40 TDP1 CPT 2.4µM! (no result: HT1080-NT tox, IL-1B inflam inh, HT1080 IDH1KD tx, ELG1 DNA repair)
CCN(Cc1ccccc1)C(=O)c1oc2ccc(S(=O)(=O)N3CCOCC3)cc2c1C	IL-1B inflam inh -53, DT40 TDP1 CPT inconclusive, ELG1 DNA repair inconclusive
COc1ccc(C2=NS(=O)(=O)N(C)C(C(=O)N3CCc4ccccc4C3)=C2)cc1OC	TDP1 cell noCPT 9.2µM, DT40 TDP1 CPT 18µM, ELG1 DNA repair 18µM
O=S(=O)(c1cccc2ccccc12)N1CCC2CC1c1cc(-c3ccc4c(c3)OCO4)ccc12 (centres undefined)	HT1080-NT tox inconclusive, TDP1 cell noCPT inconclusive, DT40 TDP1 CPT inconclusive (no result: ELG1 DNA repair)
COCCn1c(C)cc(C(=O)COC(=O)c2cncc(Br)c2)c1C	TDP1 cell noCPT inconclusive, DT40 TDP1 CPT inconclusive, ELG1 DNA repair inconclusive
